Results: PubChem BioAssay (EPA / NIEHS)
Results filed as inconclusive are left out. The source made the active and inactive calls. Rule for the calls: active = hit-call score of the fitted dose curve at least 0.9, where 1 is the maximum; inconclusive = response in the unintended direction; inactive = score below 0.9.

These compounds were tested against human Peroxisome Proliferator-activated Receptor delta (PPARd), PPARD (gene 5467) (UniProt Q03181) (assay: ATG_PPARd_TRANS: Attagene TRANS-FACTORIAL HepG2 Assay for human Peroxisome Proliferator-activated Receptor delta (PPARd) (AID 2283002)).
Method: ATG_TRANS is a cell-based, multiplexed-readout assay that uses HepG2, a human liver cell line, with measurements taken at 24 hours after chemical dosing in a 24-well plate.ATG_PPARd_TRANS is one of 30 assay component(s) measured or calculated from the ATG_TRANS assay. It is designed to make measurements of mRNA induction, a form of inducible reporter, as detected with fluorescence intensity signals by Reverse transcription polymerase chain reaction (RT-PCR) and Capillary electrophoresis technology.Data from the assay component ATG_PPARd_TRANS was analyzed into 1 assay endpoint. This assay endpoint, ATG_PPARd_TRANS, was analyzed in the positive analysis fitting direction relative to DMSO as the negative control and baseline of activity. Using a type of inducible reporter, measures of mRNA for gain-of-signal activity can be used to understand the reporter gene at the transcription factor-level as they relate to the gene PPARD. Furthermore, this assay endpoint can be referred to as a primary readout, because this assay has produced multiple assay endpoints where this one serves a reporter gene function. To generalize the intended target to other relatable targets, this assay endpoint is annotated to the nuclear receptor intended target family, where the subfamily is non-steroidal.
Human liver HepG2 cells are transiently transfected with multiple reporter transcription units (MRTUs) in 6-well plates using FuGene 6 reagent (Roche; 3 ml FuGene/1 mg DNA). The MRTU constructs are regulated by a cis-regulating element (promoter). […] A major difference between the CIS and TRANS system is that in CIS activities of endogenous TFs are measured, whereas the TRANS assay evaluates changes in activities of exogenous, chimeric NR-Gal4 proteins. […] At the end of 24 hour incubation, total RNA was isolated using TriZol reagent (Invitrogen). The isolated RNA is then reverse-transcribed using oligo(dT) primer and Mo-MLV reverse transcriptase (Invitrogen) with DNAse I (Ambion) treatment for 30 min. The one-tenth of the produced cDNA was amplified by PCR using Taq DNA polymerase (Invitrogen) and two reporter sequence-specific primers. The PCR products were fluorescently labeled by primer extension with 6-arboxyfluorescein (6-FAM) 5'-labeled reporter sequence-specific primer (2 min at 95 C, 20 s at 68 C and 10 min at 72 C) and these products were digested with 5U of HpaI (New England Biolabs) for 2h at 37 C. The fragments were purified using Qiaquick PCR columns (Qiagen), analyzed on an ABI 3130xL genetic analyzer (Applied Biosystems) with peak positions identified by using a set of X-rhodamine (ROX)-labeled MapMarker1000 molecular weight standards (BioVentures). The raw capillary electrophoresis data was processed using Attagraph software (Attagene).

Sequence of human Peroxisome Proliferator-activated Receptor delta (PPARd), PPARD (gene 5467) (Q03181 whole entry, looked up): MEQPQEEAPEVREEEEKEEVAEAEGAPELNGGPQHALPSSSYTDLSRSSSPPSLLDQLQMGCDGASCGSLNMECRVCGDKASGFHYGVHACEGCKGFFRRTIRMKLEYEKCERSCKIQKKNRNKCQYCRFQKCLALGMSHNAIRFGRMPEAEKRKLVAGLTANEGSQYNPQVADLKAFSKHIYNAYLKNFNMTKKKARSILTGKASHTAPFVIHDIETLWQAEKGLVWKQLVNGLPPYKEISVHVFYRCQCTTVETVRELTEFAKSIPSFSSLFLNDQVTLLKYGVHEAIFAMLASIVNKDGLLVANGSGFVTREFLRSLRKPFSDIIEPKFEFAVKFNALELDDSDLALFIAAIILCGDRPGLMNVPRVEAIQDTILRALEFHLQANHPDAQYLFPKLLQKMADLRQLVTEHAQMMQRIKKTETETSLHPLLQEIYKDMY

| Compound | outcome |
| --- | --- |
| O=C(O)C(F)(F)C(F)(F)C(F)(F)C(F)(F)C(F)(F)C(F)(F)C(F)(F)F | inactive |
| O=[N+]([O-])c1c(Cl)c(Cl)c(Cl)c(Cl)c1Cl | inactive |
| CC(C)N(C(=O)COc1nnc(C(F)(F)F)s1)c1ccc(F)cc1 | inactive |
| O=C(O)COc1ccc(Cl)cc1Cl | inactive |
| COc1nn(CSP(=S)(OC)OC)c(=O)s1 | inactive |
| O=C(NC(=O)c1c(F)cccc1F)Nc1ccc(OC(F)(F)C(F)OC(F)(F)F)c(Cl)c1 (stereo not drawn) | inactive |
| CCC(C)(NC(=O)c1cc(Cl)c(C)c(Cl)c1)C(=O)CCl (stereo not drawn) | inactive |
| COC(=O)c1ccccc1S(=O)(=O)NC(=O)N(C)c1nc(C)nc(OC)n1 | inactive |
| ClC1C(Cl)C(Cl)C(Cl)C(Cl)C1Cl (stereo not drawn) | inactive |
| CNC(=O)Oc1cccc(N=CN(C)C)c1 | inactive |
| CC(C)(C)C(O)/C(=C\c1ccc(Cl)cc1Cl)n1cncn1 (stereo not drawn) | inactive |
| CCCN(CCOc1c(Cl)cc(Cl)cc1Cl)C(=O)n1ccnc1 | inactive |
| COP(=S)(OC)Oc1ccc(SC)c(C)c1 | inactive |
| CNC(=O)CSP(=S)(OC)OC | inactive |
| CCOc1nc(NC)nc(NC(=O)NS(=O)(=O)c2ccccc2C(=O)OC)n1 | inactive |
| Clc1ccccc1-c1nnc(-c2ccccc2Cl)nn1 | inactive |
| N#CN | inactive |
| CCS(=O)(=O)c1cccnc1S(=O)(=O)NC(=O)Nc1nc(OC)cc(OC)n1 | inactive |
| Oc1ccc(Cl)cc1Cc1ccccc1 | inactive |
| N#Cc1c(Cl)c(Cl)c(Cl)c(C#N)c1Cl | inactive |
| COP(=S)(OC)Oc1ccc([N+](=O)[O-])cc1 | inactive |
| COC(=O)c1ccccc1CS(=O)(=O)NC(=O)Nc1nc(OC)cc(OC)n1 | inactive |
| CCOC1Oc2ccc(OS(C)(=O)=O)cc2C1(C)C (stereo not drawn) | inactive |
| O=C(Nc1ccccc1)Nc1cnns1 | inactive |
| Oc1cc(Cl)ccc1Oc1ccc(Cl)cc1Cl | inactive |
| COP(=O)(OC)OC=C(Cl)Cl | inactive |
| CC1(c2ccc(Oc3ccccc3)cc2)OC(=O)N(Nc2ccccc2)C1=O (stereo not drawn) | inactive |
| CC(C)OC(=O)Nc1cccc(Cl)c1 | inactive |
